# According to PubChem BioAssay (Tox21):
# Inconclusive results are not listed. Values without a mark were called inactive. Calls follow the shape of the dose curve; as a rule, active = well fitted cell-killing curve with a large enough effect in the repeat runs; inconclusive = weak or mixed curves; inactive = flat fitted curve, though single readings scatter.
# Experiment: qHTS RealTime-Glo MT Cell Viability Assay in HepG2 cells - 8 hour (AID 1224873); also: nearly all actives have a fitted effect of over 55% in size
# Details: RealTime-Glo luminescence; series mostly up to 76.8 µM; viability change, negative = cytotoxic: at the top concentration
# How it was run: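 HepG2 cells mixed with RealTime-Glo MT reagents (NanoLuc plus cell-permeant prosubstrate) were seeded at 600 cells/well, incubated 5 h at 37 C/5% CO2, then pinned with compounds in DMSO; nonlytic luminescence tracked viability during 40 h treatment.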
# % is scaled to controls: 0 for no effect and ±100 for the full control effect.
row,Structure (SMILES),"viability change, negative = cytotoxic"
1,C=CC(=O)OCCCCCCCCCC,-1.85%
2,O=C(O)c1ccc2c(c1)nc(C(=O)NC1CCN(C3CC3)CC1)n2Cc1cc(-c2ccc(Cl)s2)on1,-2.47% [at 15.8 µM]
3,CC(COc1ccccc1)NC(C)C(O)c1ccc(O)cc1 (stereo not drawn),0.787% [at 35.3 µM]
4,Clc1nc2ccccc2nc1Cl,-4.53%
5,CCCCCCCCCCCC(=O)OCC,2.74%
6,CCCN(C1CCN(C(=O)C2CCNCC2)CC1)[C@@H]1CCc2ccc(OC)cc2C1,-2.37%
7,CCCOC(C)=O,1.39%
8,Cc1c(-c2cccnc2)c2ccccc2n1CCCCC(=O)O,0.0252%
9,CCC(=O)O[C@@H]1C[C@H]2CC[C@]1(C)C2(C)C,-1.38%
10,O=[N+]([O-])c1cccc(I)c1,1.8%
11,O=C(O)c1c2ccccc2cc2ccccc12,3.23%
12,O=C(O)c1cccnc1Nc1cccc(C(F)(F)F)c1,1.27% [at 35.3 µM]
13,Cc1ccc2ccccc2c1[N+](=O)[O-],3.55%
14,O=c1c2ccccc2oc2ccccc12,-0.665%
15,CC(=O)c1ccc(Cl)c(Cl)c1Cl,0.584%
16,CCc1cnc(C(=O)O)c(C(=O)O)c1,0.567%
17,C=CC(O)CCCCC (stereo not drawn),4.88%
18,COc1cccc([C@H](O)C2CCN(CCc3ccc(F)cc3)CC2)c1OC,0.123%
19,Cc1nc2sccn2c(=O)c1CCN1CCC(=C(c2ccc(F)cc2)c2ccc(F)cc2)CC1,-18.6% [at 35.3 µM]

row,Structure (SMILES),"viability change, negative = cytotoxic"
1,C=C(C)C(=O)OCCCCCCCCCCOC(=O)C(=C)C,-0.686%
2,C=CC(=O)NC(C)(C)C,0.724%
3,COc1ccc(C(=O)Nc2ccccc2)cc1[N+](=O)[O-],-13.9%
4,Sc1nc(S)nc(S)n1,1.88% [at 35.3 µM]
5,CCCc1ccc(OC)cc1,3.99%
6,CC(C)CC(C)(C)C,-4.1%
7,C(/C=C/C=C/Nc1ccccc1)=Nc1ccccc1,-3.84%
8,OCC(O)c1ccccc1 (stereo not drawn),0.499%
9,CO[C@@H]1[C@@H](O[C@@H]2O[C@H](C)[C@@H](O[C@H]3C[C@@](C)(O)[C@@H](O)[C@H](C)O3)[C@H](N(C)C)[C@H]2O)[C@@H](CC=O)C[C@@H](C)[C@@H](O[C@@H]2CC[C@H](N(C)C)[C@@H](C)O2)/C=C/C=C/C[C@@H](C)OC(=O)C[C@H]1OC(C)=O,-7.92% [at 35.3 µM]
10,O=C1c2ccccc2C(=O)C1c1ccc2ccccc2n1,-23.6% [at 35.3 µM]
11,CC(=O)Nc1ccccc1O,4.3%
12,O=C(OCCN1CCOCC1)c1cccnc1Nc1cccc(C(F)(F)F)c1,-3.86% [at 35.3 µM]
13,Oc1ccc(Oc2ccccc2)cc1,-12.7%
14,C=C[Si](OCC)(OCC)OCC,-0.0411%
15,O=[N+]([O-])c1ccccc1CCO,0.34%
16,O=C(Cl)c1cc(Cl)cc(Cl)c1,-5.33%
17,CCC1=C(C)CN(C(=O)NCCc2ccc(S(=O)(=O)NC(=O)NC3CCC(C)CC3)cc2)C1=O (stereo not drawn),-5.23% [at 35.3 µM]
18,CCCCCC1CCC(=O)O1 (stereo not drawn),4.34%
19,CCOc1cc(OCC)c(C(C)=O)cc1OCC,-12.3%
